Bioassay records: PubChem, several laboratories
Hits are enriched below; roughly 4.4% of the tested compounds scored in any of these assays.
TIM10 inh = growth inhibitors of isogenic TIM10 control yeast, primary screen, counter-screen for tim10-1 yeast inhibitor project, luminescence, uHTS; S. cerevisiae TIM10 strain growth, BacTiter-Glo luminescence, 24 h; inhibition, % at 10 µM; 1.4% of 330,000 active; AID 463195, 2010;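 active = inhibition of 40% or more at the single tested concentration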;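 note: wild-type TIM10 isogenic control strain grown at permissive 25 °C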
PfHsp90 set2 = growth inhibition of PfHsp90-expressing yeast, primary screen, antimalarial PfHsp90 inhibitor project, S. cerevisiae, BacTiter-Glo luminescence, single point, set 2; BacTiter-Glo ATP, 48 h; yeast lacking PDR1 and PDR3 efflux regulators; inhibition, % at 9.4 µM; 0.32% of 310,000 active;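 active = every replicate shows inhibition above about 80%, whatever the replicate mean, limit read from the data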;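 note: 0% = DMSO neutral controls and 100% = 20 µM radicicol positive controls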
tim10-1 inh = growth inhibitors of tim10-1 mutant yeast, primary screen, luminescence, uHTS | S. cerevisiae tim10-1 ts strain growth, BacTiter-Glo, 24 h | inhibition, % at 20 µM | 2.2% of 330,000 active;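 active = inhibition of at least 40%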;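 note: mutant grown at 25 °C; 0% = DMSO wells with yeast and 100% = wells holding no yeast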
SKKanGAS inh = S. pyogenes SKKanGAS growth inhibitors in kanamycin, primary screen, streptokinase expression inhibitor project, SKKanGAS strain, BacTiter-Glo luminescence; 6 h; inhibition, % at 7.5 µM; 1.3% of 300,000 active; AID 1662, 2009;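 active = mean replicate score, as percent of positive control median, at least 50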;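 note: strain carries kanamycin resistance gene driven by streptokinase promoter and grows in 40 µg/ml kanamycin; loss of luminescence reflects streptokinase promoter inhibition or plain growth inhibition; 0% = median of DMSO wells and 100% = positive control at its reference dose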
tim23-1 inh = growth inhibitors of tim23-1 mutant yeast, primary screen, luminescence, uHTS | S. cerevisiae tim23-1 growth, BacTiter-Glo luminescence, 24 h | inhibition, % at 20 µM | 1.3% of 330,000 active | AID 463212, 2010;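 active = growth inhibition of the mutant yeast at or above 50%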;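 note: temperature-sensitive mutant grown at 25 °C; plate controls were DMSO-treated mutant yeast for no effect and medium wells lacking yeast for full effect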
Starred values were filed as active, the others as inactive; ? = inconclusive; · = no result shown; + = active, no number.

SMILES	TIM10 inh	PfHsp90 set2	tim10-1 inh	SKKanGAS inh	tim23-1 inh
Cc1cccc2nc(-c3cccnc3)c(Nc3ccccc3)n12	-3	-8	4	4	10
Cc1ccc(-c2[nH]ncc2/C=C(\C#N)C(=O)NC2CCCCC2)cc1	22	1	33	11	38
O=C(Nc1nnc(-c2ccc3c(c2)CCCC3)o1)C1COc2ccccc2O1 (centres undefined)	5	-123	13	99*	32
COc1ccc(C(=O)N/N=C(\C)c2ccccn2)cc1OC	11	-5	26	38	12
O=C(CCC(=O)NNC(=O)c1ccc(Cl)cc1Cl)NCc1ccccc1	3	26	-16	·	-5
Nc1ccc(C#Cc2ccc3oc4ccccc4c(=O)c3c2)cc1	2	15	0	97*	-4
Cc1ccc2nc(/N=C(\N)NC(=O)NC3CCCCC3)nc(C)c2c1	12	11	-10	53*	22
COc1ccc(/C=c2\s/c(=C/C(=O)c3ccc(C)cc3)[nH]c2=O)cc1OC	4	-36	17	62*	22
O=[N+]([O-])c1cccc(-c2nc(-c3ccccc3)c(-c3cccs3)[nH]2)c1	14	-20	17	-6	10
CC(C)C[C@H](NC(=O)c1nc[nH]c1C(=O)N[C@@H](CC(C)C)C(=O)OC(C)(C)C)C(=O)OC(C)(C)C	17	-5	10	87*	19
CC12CCC(C/C1=N\N=C1\NC(=O)/C(=C\c3cccc(Br)c3)S1)C2(C)C (centres undefined)	16	5	-5	104*	19
CCn1cc(C(=O)O)c(=O)c2cc(F)c(N/N=C/c3ccccc3[N+](=O)[O-])cc21	2	-8	12	79*	-24
NC(=O)c1cc(NC(=O)c2cc(Br)c(Br)s2)cc(C(N)=O)c1	11	·	29	-14	6
O=C(O)c1cccc(NC(=S)NC(=O)c2ccc(-c3ccc(Cl)cc3)o2)c1	-3	8	7	23	10
COc1cccc(C2(O)C(=O)Nc3ccccc32)c1 (centres undefined)	-22	11	23	1	1
Oc1nc(Nc2ccccc2)sc1/C=C1\C=Nc2ccccc21	-9	7	-46	54*	17
Cc1nc2c(C(=O)Nc3ccc(N4CCCC(O)C4)cc3)snc2c(=O)[nH]1 (centres undefined)	-26	1	-13	59*	-28
O=c1[nH]n(-c2ccccc2)c(=O)c(Cl)c1Cl	8	10	33	-1	24
CCc1ccc(-c2cc(C(=O)N/N=C/c3c[nH]c4ccccc34)[nH]n2)cc1	19	35	9	?	7
O=C(Cc1c(F)cccc1Cl)OCC(=O)c1ccc[nH]1	5	·	11	·	18
O=C1CN(C(=O)COC(=O)CCc2ccccc2O)c2ccccc2N1	2	17	-5	·	-3
Cc1ccc(S(=O)(=O)N2CCCC2)cc1C(=O)Nc1ccc(-n2cnnn2)cc1	8	2	-6	·	2
CCCOc1ccc(NC(=O)C2CC(=O)N/C(=N/N=C(C)/C=C/c3ccc(N(C)C)cc3)S2)cc1 (centres undefined)	12	·	29	44	23
O=C(NC(=S)N1CCN(c2nc(-c3ccccc3)cs2)CC1)c1cncc(Br)c1	22	-49	17	77*	14
Cc1nc(SCc2cccc(F)c2)c2oc3ccccc3c2n1	-4	-36	5	55*	-1
SMILES	TIM10 inh	PfHsp90 set2	tim10-1 inh	SKKanGAS inh	tim23-1 inh
COC(=O)NCC(C)OC(=O)Nc1cccc(Cl)c1 (centres undefined)	-5	7	-7	-5	-2
Cc1ccc(/C(=N/Nc2nc3ccccc3s2)C2=C(O)c3ccccc3C2=O)cc1	8	-42	14	57*	25
O=C1NC(=S)S/C1=C\C=C\c1ccc([N+](=O)[O-])o1	·	106*	·	·	·
COc1ccc(C2=CC3=C(Br)C(=O)C(C)(OC(=O)c4ccco4)C(=O)C3=CO2)cc1 (centres undefined)	15	+	31	10	36
CCC(CC)NC(=O)c1oc2ccccc2c1COc1ccccc1	2	19	28	52*	18
COc1cc(C(=O)N/N=C/c2ccc(OC(=O)c3cccc(C)c3)c(OC)c2)ccc1O	1	-2	23	19	19
Oc1ccc(N=Nc2ccccc2C(F)(F)F)c2cccnc12	7	-25	19	98*	7
Cc1ccc(OCC(=O)NNC(=S)NC(=O)C(C)(C)C)c(Br)c1	-24	105*	11	90*	20
CCN(CC)S(=O)(=O)c1ccc(S(=O)(=O)N2CCN(C(=O)c3ccco3)CC2)cc1	-5	-12	8	-7	-1
CC(=O)[C@]1(O)Cc2c(O)c3c(c(O)c2[C@@H](O[C@H]2C[C@H](N)[C@H](O)[C@H](C)O2)C1)C(=O)c1ccccc1C3=O	-10	·	23	104*	49
COc1ccc(-c2cc(=Nc3c(C)n(C)n(-c4ccccc4)c3=O)c3ccccc3o2)cc1	8	-21	10	-3	34
COc1ccc(N2CCN(C(=O)c3cccc(NC(=O)c4ccco4)c3)CC2)cc1	6	-10	14	3	15
COc1ccc(N(C(=O)c2ccncc2)S(=O)(=O)c2ccccc2)cc1	-51	194*	-56	1	-191
CCOc1ccc(OCCCC(=O)ON=C(N)c2ccccc2Cl)cc1	15	-6	10	·	13
Cc1ccc(S(=O)(=O)N[C@H](C(=O)OCC(=O)NC(=O)C2CCCCC2)C(C)C)cc1	-2	-6	9	·	28
Cc1ccc(Cl)cc1N1CCN(C(=O)c2cn(C)c(=O)c3c2c2ccccc2n3C)CC1	11	-32	34	82*	24
Cc1nc2c(C)cccn2c(=O)c1NC(=O)c1ccc2c(c1)OCO2	0	-14	4	50*	15
ClC(CCN1CCN(Cc2ccccc2)CC1)c1ccccc1 (centres undefined)	6	0	1	0	7
COCCCn1c(O)c(/C=C2\N=C(C#N)C(=Nc3ccc(C)cc3)O2)sc1=S	11	0	9	53*	13
CCCN(CC(=O)Nc1ccccc1OC)C(=O)c1ccccn1	-11	7	5	·	5
COc1cc(OC)c(C=NNC(=S)NC23CC4CC(CC(C4)C2)C3)c(OC)c1	·	-11	·	·	·
